{"source": "PubChem BioAssay (NCATS)", "note": "Activity calls are given as the source filed them. Calls follow the shape of the dose curve; as a rule, active = well fitted cell-killing curve with a large enough effect; inconclusive = small, poorly fitted or top-dose-only effect; inactive = flat fitted curve, though single readings scatter.", "data": [{"assay": "MultiTox-Fluor Cytotoxicity Assay - LYMP1-003 - Live Cells (AID 962);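 also: 0% = DMSO only and full loss = 92 µM tetraoctylammonium bromide; cytotoxic hits lower the live-cell protease signal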", "conditions": "LYMP1-003 lymphoblastoid cells, MultiTox-Fluor live-cell protease fluorescence; series mostly up to 92.2 µM; activity change, negative = fewer live cells: at the top concentration", "source_text": "NIH Chemical Genomics Center [NCGC]\nNIH Molecular Libraries Screening Centers Network [MLSCN]\nNational Institutes of Environmental Health Sciences [NIEHS]\nNational Toxicology Program [NTP]\nWe have developed a 1536-well cell-based assay for quantitative high throughput screening (qHTS) against a number of cell lines to determine in vitro cytotoxicity of small molecules. This particular assay uses a human lymphoblastoid cell line (LYMP1-003) purchased from Coriell Institute.\nNCGC Assay Protocol Summary:\nThe MultiTox-Fluor Cytotoxicity Assay (Promega) is a homogeneous method to simultaneously measure the relative number of live and dead cells in culture by detecting changes in cell membrane integrity. There are two fluorogenic peptide substrates in the assay reagent. Viable cells are determined when the cell-permeant substrate (GF-AFC) enters the cell and is cleaved by protease from live cells resulting in liberated fluorophore. This live-cell protease activity restricted to viable cells is proportional to cell number. The dead cells are determined by using fluorogenic cell-impermeant peptide substrate (bis-AAF-R110) which cleaved by dead cell proteases leaking from damaged cell membrane.\nUsing the MultiTox-Fluor Cytotoxicity Assay, the relative number of live cells was measured in the lymphoblastoid cell line with complete culture medium following compound treatment for 16 hours. The assay was performed in opaque black Kalypsys 1536-well plates. In the screen, tetraoctylammonium bromide was used as positive control. Library compounds were measured for their ability to cause acute toxicity in the cell line, as reflected by a decrease in live cell protease activity, in a concentration-dependent manner. […] AC50 values were determined from concentration-response data modeled with the standard Hill equation.\nqHTS protocol for MultiTox-Fluor Cytotoxicity assay\n[Step] [Parameter] [Value] [Description]\n1. Reagent; 5 uL; 2500 lymphoblastoid cells/well\n2. Time; 5 hr; 37 C incubation\n4. Controls; 23 nL; Tetraoctylammonium bromide 6.4pM to 92 uM\n5. Time; 16 hr; 37 C incubation\n6. Reagent; 5 uL; MuliTox-Fluor Assay reagent\n7. Time; 60 min; Room Temperature\n8. Detection; live-cell fluorescence (Ex/Em=405/510); EnVision plate reader\nKeywords: cell viability, cytotoxicity, lymphoblastoid cell line, fluorescence, NTPHTS, NTPHTS_NCGC, NIEHS, EPA, DSSTox, MLSMR, MLSCN, NIH Roadmap, qHTS, NCGC", "values": [{"compound": "CC(=O)Nc1cccc(O)c1", "activity change, negative = fewer live cells": "-10.8% (inactive)"}, {"compound": "CCCC(O)C(CC)CO", "note": "(configuration not stated)", "activity change, negative = fewer live cells": "-4.09% (inactive)"}, {"compound": "CC1CC(OC(=O)c2ccccc2O)CC(C)(C)C1", "note": "(configuration not stated)", "activity change, negative = fewer live cells": "-4.25% (inactive)"}, {"compound": "O=C1c2cccc(O)c2C(=O)c2c(O)cccc21", "activity change, negative = fewer live cells": "-9.49% (inactive)"}, {"compound": "CC(=O)NS(=O)(=O)c1ccc(N)cc1", "activity change, negative = fewer live cells": "-8.48% (inactive)"}, {"compound": "Cc1cc(=O)[nH]c(=S)[nH]1", "activity change, negative = fewer live cells": "-2.29% (inactive)"}, {"compound": "Nc1ccc(S(=O)(=O)c2ccc(N)cc2)cc1", "activity change, negative = fewer live cells": "-2.25% (inactive)"}, {"compound": "Cc1cc(C)nc(NS(=O)(=O)c2ccc(N)cc2)n1", "activity change, negative = fewer live cells": "-4.61% (inactive)"}, {"compound": "CC(=O)Nc1ccc(C(=O)O)cc1", "activity change, negative = fewer live cells": "-5.49% (inactive)"}, {"compound": "C=CCNC(N)=S", "activity change, negative = fewer live cells": "-3.38% (inactive)"}, {"compound": "O=C(O)CCCCC1CCSS1", "note": "(configuration not stated)", "activity change, negative = fewer live cells": "2.18% (inactive)"}, {"compound": "CC(=O)Nc1ccccc1", "activity change, negative = fewer live cells": "-6.04% (inactive)"}, {"compound": "CCCCCCCC(=O)OCC(COC(=O)CCCCCCC)OC(=O)CCCCCCC", "activity change, negative = fewer live cells": "-2.47% (inactive)"}, {"compound": "FC(F)(F)C(Cl)Br", "note": "(configuration not stated)", "activity change, negative = fewer live cells": "-5.24% (inactive)"}, {"compound": "CCCCOC(=O)c1ccc(N)cc1", "activity change, negative = fewer live cells": "-1.83% (inactive)"}, {"compound": "COc1ccc(O)cc1", "activity change, negative = fewer live cells": "-3.15% (inactive)"}, {"compound": "CCCCCC(N)=O", "activity change, negative = fewer live cells": "-0.234% (inactive)"}, {"compound": "CC(=O)OCC(COC(C)=O)OC(C)=O", "activity change, negative = fewer live cells": "-2.06% (inactive)"}, {"compound": "O=C(c1ccccc1)C(O)c1ccccc1", "note": "(configuration not stated)", "activity change, negative = fewer live cells": "-0.678% (inactive)"}, {"compound": "Cc1c(N(C)C)c(=O)n(-c2ccccc2)n1C", "activity change, negative = fewer live cells": "-3.58% (inactive)"}, {"compound": "O=C1C(c2[nH]c3ccccc3c2O)=Nc2ccccc21", "activity change, negative = fewer live cells": "-2.15% (inactive)"}, {"compound": "CCN(CC)C(=O)c1cccc(C)c1", "activity change, negative = fewer live cells": "-0.146% (inactive)"}]}]}
